Results on 40 compounds are retold here after PubChem BioAssay (Tox21).

Inconclusive results are not listed. A call without a number means that no potency is given here. Active and inactive are the calls of the source. The call rests on the fitted dose curve; in most records, active means well fitted cell-killing curve with a large enough effect in the repeat runs; inconclusive means weak or mixed curves, or effect the other way; inactive means flat fitted curve, though single readings scatter.
Potency means the concentration at half of the fitted maximal effect.

This test in a line: cAMP Responsive Elements (CRE) small molecule antagonists, cell-based qHTS assay: qHTS cell viability counter screen (AID 2060913). Further: nearly all actives have a fitted effect of over 40% in size. Conditions: CRE-bla HEK293T viability, CellTiter-Glo luminescence, 5 h; series mostly up to 92.4 µM. The text has this:
U.S. Tox21 Program National Center for Advancing Translational Sciences [NCATS] Division of Preclinical Innovation [DPI] U.S. Environmental Protection Agency [EPA] National Institutes of Environmental Health Sciences [NIEHS] National Toxicology Program [NTP] U.S. Food and Drug Administration [FDA] Tox21 Assay Overview: CREB (cyclic-AMP Responsive Element Binding Protein) is a cellular transcription factor. It binds to certain DNA sequences called cAMP Responsive Elements (CRE) and regulates the transcription of the genes. […] This cell line can be used to find agonists/antagonists of the cyclic AMP signaling pathway. The activation of the report gene under culture conditions can be detected by fluorescence intensity. This cell line has been used to screen the Tox21 10K compound library to identify agonists that induce oxidative stress. The cytotoxicity of the Tox21 compound library against the CRE-bla cell line was tested in parallel by measuring the cell viability using CellTiter-Glo assay (Promega, Madison, WI) in the same wells.
Tox21 Assay Protocol Summary: CRE-bla Hek 293T cells were suspended in assay medium (DMEM containing 10% dialyzed FBS, 0.1 mM NEAA, 1 mM sodium pyruvate and 25 mM HEPES) and dispensed at 2,000 cells/4 uL /well into 1536-well black wall/clear bottom plates using a Multidrop Combi (ThermoFisher Scientific, Waltham, MA) dispenser. After the assay plates were incubated at 37 C/5% CO2 for 18 hrs, 23 nL of compounds dissolved in DMSO, positive controls or DMSO only was transferred to the assay plate by a pintool workstation (Kalypsys, San Diego, CA), followed by addition of 1 uL of 1.25uM NKH477 (0.25 uM as final concentration) in assay medium using a Flying Reagent Dispenser (Aurora Discovery, San Diego, CA). The plates were incubated at 37 C and 5% CO2 for 3 hrs. Then 1 uL of LiveBLAzer B/G FRET substrate (Invitrogen, Carlsbad, CA) was added to each well using Bioraptr Flying Reagent Dispenser (FRD, Aurora Discovery, San Diego, CA). The plates were incubated at room temperature for 2 h, then fluorescence intensities were measured using an Envision plate reader (PerkinElmer, Shelton, CT) at Excitation 405nm, Emission 460nm and 530nm. The % activity was determined from the ratio of 460nm/530nm. For cell viability readout that measures cytotoxicity, 4 uL /well of CellTiter-Glo reagent was added into the assay plates using Bioraptr FRD. After 30 min incubation at room temperature, the luminescence intensity in the assay plates was measured using a ViewLux (PerkinElmer, Shelton, CT) plate reader.
`CCCCC(CC)CN` (stereo not given): the Potency entry is “inactive”.

Turning to `CCCCCCCCCCCC[N+](C)(C)CCCCCCCCCCCC`, the Potency is 40.3 µM (active).

On to `Nc1ccc2cc(S(=O)(=O)O)ccc2c1`, for which the Potency result was “inactive”.

As to `CC/C=C\CCCCCO`, the Potency entry is “inactive”.

With `O=S(=O)(c1cccc2cnccc12)N1CCCNCC1`, the Potency result is “inactive”.

Take `CN1C[C@H](C(=O)N[C@]2(C)O[C@@]3(O)[C@@H]4CCCN4C(=O)[C@H](Cc4ccccc4)N3C2=O)C[C@@H]2c3cccc4[nH]cc(c34)C[C@H]21`: the Potency result is “inactive”.

As to `O=C(O)c1cc(C(=O)O)c(C(=O)O)cc1C(=O)O`, the Potency entry is “inactive”.

With `Oc1ccc(Cl)cc1Cc1cc(Cl)ccc1O`, the Potency is 50.8 µM (active).

On to `CC(=O)c1ccc2c(c1)Cc1ccccc1-2`, for which the Potency result was “inactive”.

Regarding `O=C1CC2(CCCC2)CC(=O)N1CCNCC1COc2ccccc2O1` (stereo not given), the Potency entry was “inactive”.

`C=C/C(C)=C/C/C=C(\C)CCC=C(C)C`: the Potency entry was “inactive”.

Consider `CCOc1cc([N+](=O)[O-])c(OCC)cc1N1CCOCC1`, for which the Potency result was “inactive”.

For `CCCCCCCCCCCCCCCCCCOS(=O)(=O)O`, the Potency entry is “inactive”.

Consider `CCCC1CCOC(C)S1` (stereo not given), for which the Potency entry was “inactive”.

In the case of `CCCC(C(=O)OCCN(CC)CC)(c1ccccc1)c1ccccc1`, the Potency entry is “inactive”.

In the case of `CCOC(=O)N1CCC(Nc2ccc(Cl)cc2N)CC1`, the Potency entry is “inactive”.

As to `O=C1c2cccc(O)c2C(=O)c2c(O)cc(CO)cc21`, the Potency entry was “inactive”.

Consider `COC(OC)C(C)c1ccccc1` (stereo not given), for which the Potency entry is “inactive”.

For the compound `CCN(CC)CCOCCOC(=O)C1(c2ccccc2)CCCC1`, the Potency result is “inactive”.

For `NC(=O)CC[C@@H]1NC(=O)[C@H](Cc2ccccc2)NC(=O)[C@H](Cc2ccc(O)cc2)NC(=O)CCSSC[C@@H](C(=O)N2CCC[C@H]2C(=O)N[C@@H](CCCN=C(N)N)C(=O)NCC(N)=O)NC(=O)[C@H](CC(N)=O)NC1=O`, the Potency result was “inactive”.

For the compound `Cc1cscn1`, the Potency result was “inactive”.

As to `Cn1cc[nH]c1=S`, the Potency entry is “inactive”.

For `COc1cc(C)ccc1O`, the Potency entry was “inactive”.

Take `O=Cc1ccccc1Cl`: the Potency entry was “inactive”.

Consider `CCCCC(CC)COP(=O)(OCC(CC)CCCC)OCC(CC)CCCC` (stereo not given), for which the Potency result is “inactive”.

With `C[CH2][Ge]([Cl])([CH2]C)[CH2]C`, the Potency result is “inactive”.

For `Fc1c(F)c(F)c(Br)c(F)c1F`, the Potency entry was “inactive”.

For the compound `COc1ccc2nc(NC(=O)Nc3ccccc3)sc2c1`, the Potency result is “inactive”.

As for `CC[C@H](NC(C)C)[C@H](O)c1ccc(O)c2[nH]c(=O)ccc12`, the Potency entry is “inactive”.

On to `O=c1[nH]c(=O)n([C@H]2C[C@H](O)[C@@H](CO)O2)cc1Br`, for which the Potency result is “inactive”.

In the case of `O=C(O)CCNC(=O)c1ccccc1`, the Potency result was “inactive”.

For the compound `CCCCN(C)C`, the Potency entry is “inactive”.

Take `O=CCCCC=O`: the Potency entry was “inactive”.

`C[C@](N)(Cc1ccc(O)c(O)c1)C(=O)O`: the Potency entry is “inactive”.

As to `Cc1cccc(Nc2ccccc2)c1`, the Potency result is “inactive”.

For `CN(C[C@@H](CC[N+]12CCC(C3CCCCC3)(CC1)CC2)c1ccc(Cl)c(Cl)c1)C(=O)c1cc(C(F)(F)F)cc(C(F)(F)F)c1`, the Potency was 54.5 µM (active).

In the case of `CSc1nc(NC2CC2)nc(NC(C)(C)C)n1`, the Potency result was “inactive”.

Regarding `CCCCCC/C=C/C(=O)OC`, the Potency entry was “inactive”.

For `CC(C)(C)c1cc(O)c(C(C)(C)C)cc1O`, the Potency entry is “inactive”.

As for `O=C(Oc1ccccc1)c1ccccc1O`, the Potency result was “inactive”.
